This assay addresses Shiga toxin 2 (Escherichia coli O157:H7) (UniProt P09385+P09386). Put plainly: E. coli 0.157:H7 Shiga Toxin SOP - stx2 screening assay. Format: functional. The arrangement: scale not given: direction of the effect not stated beside the values. As to conditions: 30 µM.
Turning to `CC(C)c1ncc2c(n1)CN(Cc1cccc(OCC(N)=O)c1)CC2`, the Percent Effect came to 12.8%.

For the compound `CCc1ncc(CN(C)C(=O)Nc2cccnc2N2CCCC2)s1`, the Percent Effect was -14.5%.

Regarding `Cc1cnn(CC(C)NCc2nc(-c3cccnc3)no2)c1` (stereo not given), the Percent Effect is -15.5%.

In the case of `COCC(=O)N1CCN(C(=O)c2scnc2C)CC1`, the Percent Effect was -11%.

Take `COc1ccc(CNCC2CCN(CC(C)O)CC2)c2ccccc12` (stereo not given): the Percent Effect was -33.8%.

As for `CN(Cc1cnn(C)c1)C(=O)NCc1nnc2n1CCC2`, the Percent Effect came to 4.62%.

With `COCC(C)(O)CNC(=O)COc1ccccc1OC` (stereo not given), the Percent Effect is -2.25%.

In the case of `CCOC(=O)N1CCC(C(=O)c2cc(F)ccc2F)CC1`, the Percent Effect is 36.2%.

`Cc1noc(C(C)N2CCN(CC(=O)N3CCOCC3)CC2)n1` (stereo not given): the Percent Effect was -0.00886%.

For the compound `COc1ccc(CNC(C)c2ccc3[nH]c(=O)[nH]c3c2)cc1` (stereo not given), the Percent Effect is -13.7%.

As to `Cc1ccccc1N1CCCN(C(=O)CCCS(N)(=O)=O)CC1`, the Percent Effect is -25.7%.

As for `CC(N(C)Cc1nc2c(cnn2C)c(=O)[nH]1)C(C)(C)C` (stereo not given), the Percent Effect turned out to be 28.9%.

In the case of `CCCNC(=O)Cn1cc(-c2ccccc2)cn1`, the Percent Effect is -0.0685%.

As to `CCNC(=O)[C@@H]1C[C@@H](NC(=O)Cc2ccccn2)CN1CCCSC`, the Percent Effect is -40.5%.

For the compound `CS(=O)(=O)N[C@@H]1CCO[C@]2(CCN(C(=O)c3cnccn3)C2)C1`, the Percent Effect came out at 3.82%.

As to `Cc1csc(N2CCN(C(=O)Cc3ccsc3)CC2)n1`, the Percent Effect was -7.04%.

Consider `O=C(NCc1ccoc1)Nc1ccc(CN2CCOC2=O)cc1`, for which the Percent Effect was -75.3%.

`CCc1nccn1C1CCCN(C(=O)c2ccc3nncn3c2)C1` (stereo not given): the Percent Effect was determined as 7.36%.

Regarding `Cc1nc(CN2CCCC(Cn3cc(CCO)nn3)C2)c[nH]1` (stereo not given), the Percent Effect is -6.46%.

Consider `COCCOc1ccc(NC(=O)C2CCC2)cn1`, for which the Percent Effect was -10.4%.

`Cc1c(O)oc(-c2ccc(Br)cc2)nc1=O`: the Percent Effect is -45.4%.

Take `COCCN1CCN(C(=O)c2cc(C(C)C)on2)[C@H]2CS(=O)(=O)C[C@H]21`: the Percent Effect was -5.69%.

For `N#Cc1ccc(OCCCN2CCc3cncnc3C2)cc1`, the Percent Effect is -20.7%.

Turning to `Cc1nc(C2CCCN(C(=O)c3cccc4c3OCO4)C2)no1` (stereo not given), the Percent Effect is -12.6%.

On to `COc1ccc(C2CC(=O)Nc3c2cnn3C2CCCC2)cc1` (stereo not given), for which the Percent Effect came out at 10.9%.

As for `c1cnnc(NCC2CN(Cc3cccc4c3OCCO4)CCO2)c1` (stereo not given), the Percent Effect was -1.74%.

On to `Cc1nc(CN2CCC(C(=O)O)(n3ccc(-c4ccco4)n3)CC2)co1`, for which the Percent Effect is -9.21%.

Turning to `O=C(CCc1ccccn1)N1CCN(C(=O)CC2CCCCC2)CC1`, the Percent Effect is 3.5%.

For `NCc1cnn(-c2ccccc2C(=O)NCCCn2ccnc2)c1`, the Percent Effect was 10.4%.

Regarding `Cn1ccnc1CN1CCN(CC(=O)NCC(F)(F)F)CC1`, the Percent Effect was 18.6%.

For the compound `Cc1noc(C)c1CCC(=O)NC(C)c1nnc2n1CCC2` (stereo not given), the Percent Effect was -3.03%.

On to `Cn1cc(C(=O)N2CC[C@@H]3[C@@H]2CCN3Cc2cccc(F)c2)cn1`, for which the Percent Effect is 0.579%.

On to `COCCCN1CCCN(C(C)C(=O)Nc2cccc(I)c2)CC1` (stereo not given), for which the Percent Effect is -31.1%.

Take `CC(Oc1ccccc1C(F)(F)F)C(=O)NCCC(=O)N(C)C` (stereo not given): the Percent Effect came out at 8.25%.

As to `Cc1ccc(NC2CCN(C(=O)c3cccc(F)c3F)CC2)nn1`, the Percent Effect is -17%.

Regarding `CCCOc1cc(CNC(=O)Nc2cccnc2N2CCCC2)ccn1`, the Percent Effect was -9.71%.

As to `Cn1cc(CC2CCN(C(=O)NCc3cn4ccsc4n3)C2)cn1` (stereo not given), the Percent Effect was -8.11%.

Regarding `CC(C)N1CCc2c(C#N)c(NCc3ccco3)n3cnnc3c2C1`, the Percent Effect is -4.38%.

As for `O=C(C1=CCCC1)N1C[C@@H]2COC[C@]2(COc2cccnc2)C1`, the Percent Effect came out at 1.76%.

Turning to `Cc1ccc(C(=O)N2CC[C@@H]3[C@H]2CCC(=O)N3c2ccccc2)o1`, the Percent Effect was -13%.

The values above are taken from ChEMBL document CHEMBL3988442, “University of Dundee, Small-Polar-MMV Screening Library” (2021).
